# Potency and affinity values are given separately. Results filed as inconclusive are left out. Entries that show only a call come without a potency. Calls of active or inactive are those of the source.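 How the source made its calls, unless noted: active means signal drop whose fitted half-maximal concentration is at most twice the top valid dose, in every test run; inconclusive means mixed calls across runs, poor fit, or flat 30 to 70% inhibition; inactive means wrong direction, flat within 30%, or potency beyond limit.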
# Assays:
# [1] = RMG-1 ovarian cancer cell viability loss – cherry-pick, dose response (AID 687029); settings: RMG-1 viability, CellTiterGlo ATP luminescence, 96 h; series mostly up to 35 µM;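 further: cells exposed to compound for 96 hours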
# [2] = IOSE-T80 viability loss, PAX8-independent line – cell-based, cherry-pick, selectivity assay for PAX8 inhibitor project, dose response (AID 687032;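 active means fitted half-maximal concentration for viability loss no higher than twice the top valid dose, in every repeat run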;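 further: cells exposed to compound for 96 h before reading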); settings: CellTiterGlo ATP luminescence, 96 h; series mostly up to 35 µM
# [3] = CMV-driven luciferase expression suppression in HEK293 – cell-based, luminescence, dry powder, counter-screen for Pax8 inhibitor project, dose response (AID 743020;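 active means signal-lowering compounds whose fitted half-maximal concentration is at or below twice the top tested dose in every run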;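 further: HEK293 cells stably expressing the CMV luciferase reporter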); settings: HEK293 CMV-luciferase reporter, SteadyGlo luminescence, 24 h; series mostly up to 35 µM
# [4] = general cell-killing toxicity readout – plate reader, dry powder samples, cytotoxicity control for PAX8 inhibitor project, dose response (AID 743021; call rule not given here); settings: cell line, non-specific cytotoxicity counter-screen; series mostly up to 35 µM
# [5] = viability loss in HeLa cells – cell-based, ATP luminescence, cherry-pick samples, cytotoxicity control, dose response (AID 687004;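 active means a fitted half-maximal concentration no higher than twice the top valid tested dose, with signal falling as cells die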); settings: ATP luminescence (CellTiter-Glo), 48 h; series mostly up to 26 µM
# [6] = PAX8 transcriptional activity inhibition in RMG-I – RMG-I cells, luciferase, cherry-pick, dose response (AID 687027;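 active means every replicate test run called active, with the signal dropping as expected and potency within twice the top valid dose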); settings: RMG-I TPO-Luc reporter, SteadyGlo luminescence, 24 h; series mostly up to 8 µM
structure (smiles),measurement,setting,value
CC[C@H](C)[C@@H]1NC(=O)CNC(=O)c2csc(n2)[C@H](C(C)(C)O)OC(=O)C(C)(C)[C@H](CCCC(C)(Cl)Cl)OC(=O)c2csc1n2,outcome,[1],inactive
same,outcome,[2],inactive
same,outcome,[3],inactive
same,outcome,[4],inactive
CSCCC(c1nnnn1-c1ccc2c(c1)OCCO2)N1CCC(n2c(=O)[nH]c3ccccc32)CC1 (configuration not stated),outcome,[1],inactive
same,outcome,[2],inactive
same,outcome,[3],inactive
same,outcome,[4],inactive
CC1=C(O)C(=O)C=C2C1=CC=C1C2(C)CCC2(C)C3CC(C)(C(=O)O)CCC3(C)CCC12C (configuration not stated),outcome,[1],inactive
same,outcome,[2],inactive
same,outcome,[3],inactive
C[C@H]1CN([C@@H](C)CO)C(=O)CCCn2nncc2CO[C@H]1CN(C)C(=O)Oc1cccc2ccccc12,outcome,[5],inactive
CCCc1nc2ccc(Br)cc2c(=O)n1-c1ccc([N+](=O)[O-])c(C(F)(F)F)c1,outcome,[6],inactive
same,outcome,[1],inactive
same,outcome,[2],inactive
same,outcome,[3],inactive
same,outcome,[4],inactive
O=c1[nH]c2ccccc2n1C1CCN(C(c2cc3ccccc3o2)c2nnnn2Cc2ccccc2)CC1 (configuration not stated),outcome,[1],inactive
same,outcome,[2],inactive
same,outcome,[3],inactive
COc1ccc(-n2nnnc2C(CCc2ccccc2)N2CCC(n3c(=O)[nH]c4ccccc43)CC2)cc1 (configuration not stated),outcome,[1],inactive
COc1cc2c(c(OC)c1OC)-c1ccc(O)cc1[C@@H](NC(C)=O)CC2,outcome,[1],inactive
same,outcome,[2],inactive
same,outcome,[3],inactive
same,outcome,[4],inactive
COC(=O)C1=C(C(=O)OC)C2OC1c1cc3ccccc3cc12,outcome,[1],inactive
same,outcome,[2],inactive
O=c1[nH]c2ccccc2n1C1CCN(C(CCc2ccccc2)c2nnnn2-c2ccc3c(c2)OCCO3)CC1 (configuration not stated),outcome,[1],inactive
N#CC1c2ccccc2-n2nncc2CN1Cc1cc(Cl)cc(Cl)c1 (configuration not stated),outcome,[1],inactive
same,outcome,[2],inactive
same,outcome,[3],inactive
same,outcome,[4],inactive
